Screening results as filed in PubChem BioAssay.
PAFAH1B2 FP inh: blocks human PAF acetylhydrolase 1b catalytic subunit 2 | recombinant PAFAH1B2, FP-rhodamine activity probe, fluorescence polarization | 340,000 tested, 1.2% active | P68402 | inhibition, % at 3.39 µM;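 active means inhibition above the mean of all tested compounds plus 3 SD, cut at about 24% in these data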
Target sequence (P68402 whole entry, looked up): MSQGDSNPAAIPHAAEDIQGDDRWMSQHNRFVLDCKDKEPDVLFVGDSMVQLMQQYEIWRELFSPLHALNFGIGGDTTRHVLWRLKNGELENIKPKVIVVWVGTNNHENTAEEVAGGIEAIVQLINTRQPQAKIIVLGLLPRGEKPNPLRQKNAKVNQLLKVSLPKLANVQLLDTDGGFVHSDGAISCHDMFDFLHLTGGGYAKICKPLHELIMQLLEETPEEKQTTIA
pPAFAH inh: inhibitors of human plasma PAF acetylhydrolase (pPAFAH) | Q13093 | recombinant pPAFAH, FP-rhodamine probe fluorescence polarization | inhibition, % at 3.39 µM | 330,000 tested, 1.5% active | AID 463082;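 active means inhibition above the mean inhibition across the screen plus 3 SD, cut at about 25% in these data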;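 further: inhibitors block binding of the rhodamine activity-based probe so polarization drops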
PAFAH1B3 FP inh: inhibitors of human PAFAH1B3. inhibition, % at 3.39 µM. recombinant PAFAH1B3, FP-rhodamine probe, fluorescence polarization. Q15102. 340,000 tested, 0.28% active;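 active means inhibition above the screen-wide average of all tested compounds plus 3 SD, cut at about 25% in these data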
Target sequence (Q15102 whole entry, looked up): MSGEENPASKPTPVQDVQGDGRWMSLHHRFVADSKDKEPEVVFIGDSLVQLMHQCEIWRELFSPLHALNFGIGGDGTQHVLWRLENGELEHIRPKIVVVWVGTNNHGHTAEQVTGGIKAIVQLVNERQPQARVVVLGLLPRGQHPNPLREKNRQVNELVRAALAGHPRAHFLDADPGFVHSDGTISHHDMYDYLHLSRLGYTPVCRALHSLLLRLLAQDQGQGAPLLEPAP
M18AAP inhibitor: blocks P. falciparum M18 aspartyl aminopeptidase. recombinant PfM18AAP, H-Glu-NHMec fluorogenic cleavage. inhibition, % at 7.35 µM. 290,000 tested, 1.2% active;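 active means inhibition above the campaign mean inhibition over all tested compounds plus 3 SD, cut at about 28% in these data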
Pemphigus Ab inh: blocks pemphigus antibody binding to human desmoglein-3. P32926. DSG3-coupled beads, scFv-anti-DSG3-GFP binding, flow cytometry; hits give low values. binding (percent of control), % at 10 µM. 310,000 tested, 0.48% active;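 active means binding more than 3 SD below its plate's average and above zero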;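 further: hits lower antibody fragment binding to DSG3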
PAFAH2 FP inh: inhibitors of human PAFAH2; recombinant PAFAH2, FP-rhodamine activity probe, fluorescence polarization; inhibition, % at 3.39 µM; 340,000 tested, 0.99% active; AID 492956;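 active means inhibition above the mean over all tested compounds plus 3 SD, cut at about 30% in these data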;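 further: inhibitors block probe labeling of enzyme so polarization drops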
Hits are given with their value; . = inactive; ? = inconclusive; / = no result shown. Only some compounds are listed: those with a hit (about 3.8% of all), similar ones and a draw of the others.

SMILES	PAFAH1B2 FP inh	pPAFAH inh	PAFAH1B3 FP inh	M18AAP inhibitor	Pemphigus Ab inh	PAFAH2 FP inh
Cc1ccc(C(=O)OCC(=O)N2c3ccccc3NC(=O)C2(C)C)cc1S(=O)(=O)N1CCCCC1	27	.	.	/	.	.
Cc1cc2nc(C)n(CCCNC(=O)Nc3ccc(F)cc3)c2cc1C	.	.	.	.	/	.
Cc1c(C(=O)NN)nc2ccccn12	.	.	.	.	.	.
CCCCn1c(-c2ccc(Br)cc2F)nc2c1c(=O)[nH]c(=O)n2CC(C)C	.	.	.	.	56	.
CC(=O)Nc1ccc(NC(=O)c2ccc(NS(=O)(=O)c3cc(C(C)(C)C)cc(C)c3C)cc2)cc1	.	.	.	.	.	.
O=[N+]([O-])c1cc(-n2cnnn2)ccc1N1CCC(Cc2ccccc2)CC1	.	28	.	.	.	.
COc1cccc(CNC(=O)COC(=O)C23CC4CC(CC(Cl)(C4)C2)C3)c1	28	.	.	/	/	.
O=C(CN1CCN(S(=O)(=O)c2ccc(Br)s2)CC1)NC1CCCCC1	30	/	.	/	.	.
Nn1cnnc1N/N=C/c1cc(Br)cc(Br)c1O	.	.	.	52	.	.
N=C1C(c2nc(-c3ccc(F)cc3)cs2)=C(O)CN1CCCN1CCOCC1	.	.	.	.	.	38
Cc1ccc(C2(C)NC(=O)N(CC(=O)NNC(=O)c3ccoc3C)C2=O)cc1 (stereo unspecified)	.	.	.	/	.	.
CC(NC(=O)COC(=O)c1cc(NS(=O)(=O)c2ccc(Cl)c([N+](=O)[O-])c2)ccc1O)C1CC2CCC1C2 (stereo unspecified)	.	28	.	.	.	.
Cc1cccc(N2CCN(C(=S)c3ccc([N+](=O)[O-])cc3)CC2)c1	.	.	.	30	.	.
Cc1ccc(CNC(=O)C2CCCN2C(=O)Nc2ccccc2)cc1 (stereo unspecified)	.	.	.	.	.	.
Cc1[nH]c2ccccc2c1/C=N/NC(N)=S	.	.	.	.	.	.
O=C(CSCc1ccccc1Br)NNC(=S)NCc1ccco1	.	.	.	29	.	.
Cc1cccc(N2CCN(C(=O)n3ccnc3)CC2)c1C	.	33	.	.	.	.
COc1ccc(NC(=O)CCC2CCCC2)cc1OC	.	.	.	.	.	.
COc1ccc(C(CNC(=O)c2ccc(-c3nc4ccccc4s3)o2)N2CCCC2)cc1 (stereo unspecified)	.	.	.	/	.	.
CN(C(=O)CSc1nc(-c2ccc(C(C)(C)C)cc2)c(C#N)c(=O)[nH]1)C1CCCCC1	31	.	.	.	.	.
CS(=O)(=O)C1=NSC2=NC(=O)/C(=C\c3ccc(OS(=O)(=O)c4ccccc4)cc3)C(=N)N21	25	.	.	.	.	.
CCC(C)(C)C1CCc2[nH]nc(C(=O)NCCNC(=O)OC(C)(C)C)c2C1 (stereo unspecified)	28	.	.	/	.	.
O=C(NCc1ccc(F)cc1)C(=O)NCC1OCCN1S(=O)(=O)c1cc(F)ccc1F (stereo unspecified)	/	/	/	/	.	/
COc1cccc(C#CC2=CC(=O)CC(C)(C)C2)c1	/	/	/	/	.	/
CCOC(=O)[C@@H]1CSCCS(=O)(=O)N1	.	/	.	/	.	.
SMILES	PAFAH1B2 FP inh	pPAFAH inh	PAFAH1B3 FP inh	M18AAP inhibitor	Pemphigus Ab inh	PAFAH2 FP inh
O=C1Nc2ccc(Br)cc2/C1=N\N=C\C1=C(N2CCOCC2)C(=C/c2ccccc2)/CC1	.	/	.	/	86	.
CCCNC(=O)c1ccc2c(=O)c(O)c(-c3cccc(Br)c3)[nH]c2c1	.	28	.	/	.	.
Cc1cccc(C(=O)OCC(=O)NC2CCCCCCC2)c1	.	29	.	/	?	92
O=C(NNC(=O)c1ccccc1O)c1cc2ccccc2o1	.	26	.	/	.	.
COc1ccccc1/C=C/C=N/n1c(-c2ccco2)n[nH]c1=S	.	.	.	.	/	.
COc1cc(C(=O)NCCN2CCN(C(=O)c3cc(OC)c(OC)c(OC)c3)CC2)cc(OC)c1OC	.	.	.	.	.	.
CC(Sc1nn(-c2ccc(F)cc2)c(=S)s1)C(=O)c1c(N)n(C)c(=O)n(C)c1=O (stereo unspecified)	.	30	.	/	.	.
C[C@H](CO)N1C[C@H](C)[C@@H](CN(C)S(=O)(=O)c2cccc(C#N)c2)OCc2cn(nn2)CCCC1=O	/	/	/	/	.	/
CC(=O)c1ccc(Cc2ccc(C(C)=O)s2)s1	/	/	/	/	.	/
CC1CCN(C(=O)COC(=O)c2cccc(S(=O)(=O)N3CCOCC3)c2)CC1	/	/	/	/	.	/
CCC1(c2ccccc2)NC(=O)N(CC(=O)NCc2ccc(OC)cc2)C1=O (stereo unspecified)	.	.	.	.	/	.
CN(C(=O)/C=C/c1ccccc1)C1CCCCC1	/	.	/	/	.	/
O=C(NCC1CCCO1)/C(=C\c1ccccc1F)NC(=O)c1ccccc1 (stereo unspecified)	.	.	.	.	.	.
COCCCNC(=S)Nc1ccc(C)cc1	.	.	.	.	.	.
